Paper PMC4336329 (PLoS ONE, 2015)
Among all 310,000 compounds or so, about 14,000 (4.5%) showed an effect of 50% or more. The effect is printed as a negative number. Shown is part of a subset that was picked to be rich in strong results.

biological target: human ether-à-go-go-related gene (hERG) potassium channel (human, UniProt Q12809); experiment: primary screen, population patch clamp on CHO cells stably expressing hERG; higher = less effect of the substance
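Also: peak tail current of the secondary pulse compared with the same well before compound.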

Chain of human ether-à-go-go-related gene (hERG) potassium channel (Q12809 whole entry, looked up): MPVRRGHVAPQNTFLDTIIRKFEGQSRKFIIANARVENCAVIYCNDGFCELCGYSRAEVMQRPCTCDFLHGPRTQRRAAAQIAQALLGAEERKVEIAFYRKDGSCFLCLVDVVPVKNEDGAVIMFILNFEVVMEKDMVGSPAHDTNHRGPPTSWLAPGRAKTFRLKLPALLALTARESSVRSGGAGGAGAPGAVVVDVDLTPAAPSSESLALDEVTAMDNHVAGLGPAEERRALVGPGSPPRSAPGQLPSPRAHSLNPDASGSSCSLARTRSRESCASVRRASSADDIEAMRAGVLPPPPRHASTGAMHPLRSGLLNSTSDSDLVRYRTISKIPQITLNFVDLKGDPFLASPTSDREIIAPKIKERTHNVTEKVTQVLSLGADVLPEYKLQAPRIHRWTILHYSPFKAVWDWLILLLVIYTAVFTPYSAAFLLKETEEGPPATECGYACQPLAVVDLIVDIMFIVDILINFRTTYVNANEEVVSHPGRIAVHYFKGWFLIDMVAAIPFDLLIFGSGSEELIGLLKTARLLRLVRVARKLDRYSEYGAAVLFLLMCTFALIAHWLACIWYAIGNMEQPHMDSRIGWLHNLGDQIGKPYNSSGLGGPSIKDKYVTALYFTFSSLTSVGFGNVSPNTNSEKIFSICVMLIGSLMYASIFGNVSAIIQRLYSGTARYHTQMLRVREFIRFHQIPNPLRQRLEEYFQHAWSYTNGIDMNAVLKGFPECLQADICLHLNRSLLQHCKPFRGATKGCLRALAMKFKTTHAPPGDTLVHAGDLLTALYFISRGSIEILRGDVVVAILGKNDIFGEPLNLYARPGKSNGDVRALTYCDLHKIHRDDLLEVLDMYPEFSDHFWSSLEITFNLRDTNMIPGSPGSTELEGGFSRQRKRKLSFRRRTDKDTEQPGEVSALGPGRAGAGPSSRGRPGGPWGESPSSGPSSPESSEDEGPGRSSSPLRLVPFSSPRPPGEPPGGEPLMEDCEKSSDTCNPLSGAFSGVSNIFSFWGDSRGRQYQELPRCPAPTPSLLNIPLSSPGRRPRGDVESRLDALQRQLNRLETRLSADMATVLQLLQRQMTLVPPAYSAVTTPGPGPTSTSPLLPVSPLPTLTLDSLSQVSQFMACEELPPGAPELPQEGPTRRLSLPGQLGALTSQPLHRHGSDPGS

Q: For `Cc1cccc(CC2CC(=O)N(CCc3ccc4c(c3)OCO4)C2=O)c1` (stereo not shown), which “hERG current change (%, negative = inhibition) at 10uM” value is on record?
A: 34.2%

Q: `Br.N=c1n(CCN2CCCCC2)c2ccccc2n1CC(=O)c1cccs1` was tested. Which “hERG current change (%, negative = inhibition) at 10uM” value did it give?
A: -25.2%

Q: Which “hERG current change (%, negative = inhibition) at 10uM” value does the source give for `O=C(COC(=O)Cn1nc(-c2ccccc2)oc1=O)Nc1ccc(F)cc1` here?
A: 4.6%

Q: How did the “hERG current change (%, negative = inhibition) at 10uM” value turn out when `CCCn1c2ccccc2c2cnn(CC(=O)NCCN(C)C)c(=O)c21` was run?
A: -60.1%

Q: For `Cc1cc2oc(=O)cc(CN3CCN(Cc4ccc5c(c4)OCO5)CC3)c2cc1C`, which “hERG current change (%, negative = inhibition) at 10uM” value is on record?
A: -17.2%

Q: With `CCC(=O)N1COC[C@@H]1Cc1ccccc1` as the molecule, how does the “hERG current change (%, negative = inhibition) at 10uM” value read?
A: 25.4%

Q: How did the “hERG current change (%, negative = inhibition) at 10uM” value turn out when `O=C(Cn1c(=O)c2cccn2c2cccnc21)N1CCN(c2ccc(Cl)cc2)CC1` was run?
A: -47%

Q: `CC(=O)CCC(=O)N1CCC(n2nccc2NC(=O)c2ccccc2C)CC1` was tested. Which “hERG current change (%, negative = inhibition) at 10uM” value did it give?
A: 9.06%

Q: `COc1ccc(NC(=O)CN(C)CC(=O)NC2CCC(C)CC2)cc1` (stereo not shown) was tested. Which “hERG current change (%, negative = inhibition) at 10uM” value did it give?
A: 0.408%

Q: With `O=C1CC2(CCCCC2)Oc2ccc(O)cc21` as the molecule, how does the “hERG current change (%, negative = inhibition) at 10uM” value read?
A: -11.8%

Q: With `CN1CCC(=O)N([C@H](CO)Cc2ccccc2)CC1` as the molecule, how does the “hERG current change (%, negative = inhibition) at 10uM” value read?
A: 12%

Q: `Cn1c(=O)cc(OCCCC(=O)N2CCN(c3ccccc3)CC2)c2ccccc21` was tested. Which “hERG current change (%, negative = inhibition) at 10uM” value did it give?
A: -47.3%

Q: Which “hERG current change (%, negative = inhibition) at 10uM” value does the source give for `Cc1ccc2nc(SCC(=O)Nc3cccc4ccccc34)nc(=O)n2c1` here?
A: -14%

Q: How did the “hERG current change (%, negative = inhibition) at 10uM” value turn out when `COc1ccc(OC)c2[nH]c(=O)c(CCNC(=O)C(=O)c3c(C)[nH]c4ccccc34)cc12` was run?
A: -1.04%

Q: Which “hERG current change (%, negative = inhibition) at 10uM” value does the source give for `Cc1ccc(S(=O)(=O)CC(=O)Nc2ncc([N+](=O)[O-])s2)cc1` here?
A: 21.8%

Q: With `Cc1ccc(CNCCCSc2nc(C)cc(C)n2)cc1.Cl` as the molecule, how does the “hERG current change (%, negative = inhibition) at 10uM” value read?
A: -52.3%

Q: For `COc1ccc(CN2C(=NC(=O)CCC3CCCC3)SC3CS(=O)(=O)CC32)cc1` (stereo not shown), which “hERG current change (%, negative = inhibition) at 10uM” value is on record?
A: 19.7%

Q: For `O=C(CCC(=O)N1CCN(c2ccc(F)cc2)CC1)c1ccccc1`, which “hERG current change (%, negative = inhibition) at 10uM” value is on record?
A: -12.7%

Q: For `CCc1ccc(OCCOCC(O)CN2CCN(Cc3ccc(Cl)cc3)CC2)cc1.Cl` (stereo not shown), which “hERG current change (%, negative = inhibition) at 10uM” value is on record?
A: -73.5%

Q: For `CNC(=O)C(C)c1ncc(C(F)(F)F)cc1Cl` (stereo not shown), which “hERG current change (%, negative = inhibition) at 10uM” value is on record?
A: 17.6%

Q: With `[Br-].c1ccc(-c2c[n+]3c(n2-c2ccccc2)CCC3)cc1` as the molecule, how does the “hERG current change (%, negative = inhibition) at 10uM” value read?
A: -3.72%

Q: Which “hERG current change (%, negative = inhibition) at 10uM” value does the source give for `Nc1nc(NC(=O)/C=C/c2ccc(F)cc2)nn1-c1ccccc1` here?
A: -53.4%

Q: With `OC(COc1ccc2cc(Br)ccc2c1)CN1CCCC1` (stereo not shown) as the molecule, how does the “hERG current change (%, negative = inhibition) at 10uM” value read?
A: -70.2%

Q: With `COc1cc(NC(=O)c2cccc3c2C(=O)N(Cc2cccnc2)C3)cc(OC)c1OC` as the molecule, how does the “hERG current change (%, negative = inhibition) at 10uM” value read?
A: -79.2%

Q: Which “hERG current change (%, negative = inhibition) at 10uM” value does the source give for `CC(=O)Nc1ccc(C2CN(C)CC2C(=O)c2ccc(Cl)cc2)cc1` (stereo not shown) here?
A: -31.8%

Q: Which “hERG current change (%, negative = inhibition) at 10uM” value does the source give for `CC1(c2ccc(OC(F)F)cc2)NC(=O)N(CC(=O)Nc2ccc(F)cc2)C1=O` (stereo not shown) here?
A: -45.5%

Q: `COc1ccc(/C=N/Nc2ccc(C(F)(F)F)cc2[N+](=O)[O-])cc1` was tested. Which “hERG current change (%, negative = inhibition) at 10uM” value did it give?
A: 5.35%

Q: With `CC(C)(C)C(=O)N1CCN(c2ccc(NC(=O)c3ccc([N+](=O)[O-])o3)cc2)CC1` as the molecule, how does the “hERG current change (%, negative = inhibition) at 10uM” value read?
A: 10.2%

Q: `O=C1CC2(CCCCC2)Oc2ccc(F)cc21` was tested. Which “hERG current change (%, negative = inhibition) at 10uM” value did it give?
A: -4.03%

Q: How did the “hERG current change (%, negative = inhibition) at 10uM” value turn out when `Cc1cc(S(=O)(=O)N2CCC(N3CCCCC3)CC2)ccc1-n1cnnn1` was run?
A: -1.17%

Q: For `Cc1ccc(C(=O)N/C(=C/c2ccc(Cl)cc2)C(=O)NCC2CCCO2)cc1` (stereo not shown), which “hERG current change (%, negative = inhibition) at 10uM” value is on record?
A: -48.7%

Q: How did the “hERG current change (%, negative = inhibition) at 10uM” value turn out when `Cc1ccc(-c2nn3nnnc3c3ccccc23)cc1C` was run?
A: -1.31%

Q: With `COc1ccc2nc(C)cc(Nc3ccc(C)cc3)c2c1.Cl` as the molecule, how does the “hERG current change (%, negative = inhibition) at 10uM” value read?
A: -52.8%

Q: For `CC(OC(=O)c1cccc(-n2cnnn2)c1)C(=O)NCc1ccccc1` (stereo not shown), which “hERG current change (%, negative = inhibition) at 10uM” value is on record?
A: 0.976%

Q: With `COc1cc(OC)cc(-c2nnc(SCc3ccc(C(=O)O)cc3)o2)c1` as the molecule, how does the “hERG current change (%, negative = inhibition) at 10uM” value read?
A: -71.6%

Q: For `CC(=O)N/C(=C/c1ccc2c(c1)OCO2)C(=O)NCCCO`, which “hERG current change (%, negative = inhibition) at 10uM” value is on record?
A: 23.3%

Q: With `COc1ccc(N2CCN(C(=O)c3ccc(CS(=O)Cc4ccc(C)cc4)o3)CC2)cc1` (stereo not shown) as the molecule, how does the “hERG current change (%, negative = inhibition) at 10uM” value read?
A: -18.3%

Q: With `Cc1cc(-c2nnc3n2N=C(c2ccccc2)CS3)n[nH]1` as the molecule, how does the “hERG current change (%, negative = inhibition) at 10uM” value read?
A: -22.7%

Q: With `COc1ccc(-c2nn(C)c(=O)c3ccccc23)cc1CNC(=O)C1CCCCC1` as the molecule, how does the “hERG current change (%, negative = inhibition) at 10uM” value read?
A: -56.3%

Q: For `O=C(Cn1[nH]c(=O)c2ccccc2c1=O)Nc1cccc(S(=O)(=O)N2CCCCCC2)c1`, which “hERG current change (%, negative = inhibition) at 10uM” value is on record?
A: -13.2%

Q: `O=C(CSc1nnnn1-c1cccc(F)c1)Nc1nc2ccccc2s1` was tested. Which “hERG current change (%, negative = inhibition) at 10uM” value did it give?
A: 8.36%

Q: With `CCN1CCCC1CNC(=O)c1cn(CC)c2ccc(S(=O)(=O)N3CCCCCC3)cc2c1=O` (stereo not shown) as the molecule, how does the “hERG current change (%, negative = inhibition) at 10uM” value read?
A: -66.5%

Q: For `O=C(NCc1ccco1)c1cc2cc3ccc(Cl)cc3nc2o1`, which “hERG current change (%, negative = inhibition) at 10uM” value is on record?
A: 4.32%

Q: With `CCC(=O)n1nc(-c2ccc(Cl)cc2)nc1N` as the molecule, how does the “hERG current change (%, negative = inhibition) at 10uM” value read?
A: 3.71%

Q: `O=C(O)CCCN1C(=O)c2ccc(Oc3cccc([N+](=O)[O-])c3)cc2C1=O` was tested. Which “hERG current change (%, negative = inhibition) at 10uM” value did it give?
A: 17.6%

Q: `Cc1ccc(-n2nnc3c(=O)n(CC(=O)N4CCOCC4)cnc32)cc1` was tested. Which “hERG current change (%, negative = inhibition) at 10uM” value did it give?
A: -3.25%
